{"source": "paper PMC4336329", "about": "(PLoS ONE, 2015)", "note": "The whole screen tested about 310,000 compounds, of which about 14,000 (4.5%) showed an effect of 50% or more. The effect is printed as a negative number. For the sample, strong results were picked, then their nearest neighbours and some compounds at random.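 Further: peak tail current of the secondary pulse compared with the same well before compound.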", "data": [{"molecular_target": "human ether-à-go-go-related gene (hERG) potassium channel (human, UniProt Q12809)", "sequence (Q12809 whole entry, looked up)": "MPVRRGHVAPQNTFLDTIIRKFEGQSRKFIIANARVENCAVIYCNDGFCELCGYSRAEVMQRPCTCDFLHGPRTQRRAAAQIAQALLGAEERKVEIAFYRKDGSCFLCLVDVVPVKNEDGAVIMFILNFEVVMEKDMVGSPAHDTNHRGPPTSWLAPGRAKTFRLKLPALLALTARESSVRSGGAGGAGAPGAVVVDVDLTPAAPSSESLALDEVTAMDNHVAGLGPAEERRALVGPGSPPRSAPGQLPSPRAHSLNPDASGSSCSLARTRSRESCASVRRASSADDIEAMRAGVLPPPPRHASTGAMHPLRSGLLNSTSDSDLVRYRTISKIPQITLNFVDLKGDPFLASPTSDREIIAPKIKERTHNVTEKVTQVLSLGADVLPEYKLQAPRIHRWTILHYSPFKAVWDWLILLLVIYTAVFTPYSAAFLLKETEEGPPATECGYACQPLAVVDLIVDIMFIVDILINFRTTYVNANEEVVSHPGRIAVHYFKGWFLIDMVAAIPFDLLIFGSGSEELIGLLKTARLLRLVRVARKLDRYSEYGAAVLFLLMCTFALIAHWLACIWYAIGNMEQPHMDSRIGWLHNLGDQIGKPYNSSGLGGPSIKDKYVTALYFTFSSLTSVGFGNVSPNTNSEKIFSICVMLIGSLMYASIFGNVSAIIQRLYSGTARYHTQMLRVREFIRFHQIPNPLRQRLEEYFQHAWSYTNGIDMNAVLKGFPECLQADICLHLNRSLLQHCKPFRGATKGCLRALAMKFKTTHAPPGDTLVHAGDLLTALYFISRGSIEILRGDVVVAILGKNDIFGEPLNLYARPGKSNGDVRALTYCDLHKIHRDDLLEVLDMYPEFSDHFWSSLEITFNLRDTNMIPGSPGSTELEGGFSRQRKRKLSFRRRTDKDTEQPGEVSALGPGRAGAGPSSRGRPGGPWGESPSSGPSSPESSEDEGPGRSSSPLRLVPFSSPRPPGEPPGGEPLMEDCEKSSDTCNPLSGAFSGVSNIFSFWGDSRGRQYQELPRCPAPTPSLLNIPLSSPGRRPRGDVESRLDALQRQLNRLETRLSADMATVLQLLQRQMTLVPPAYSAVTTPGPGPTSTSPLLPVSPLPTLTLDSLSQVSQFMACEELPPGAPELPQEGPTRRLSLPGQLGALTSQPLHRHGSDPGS", "assay": "primary screen, population patch clamp on CHO cells stably expressing hERG; higher = less effect of the substance", "units": {"hERG current change (%, negative = inhibition) at 10uM": "%"}, "values": [{"smiles": "C=C1CCC[C@]2(C)C[C@H]3OC(=O)C(CNC(C)CC)[C@H]3CC12", "note": "(stereo partly shown)", "hERG current change (%, negative = inhibition) at 10uM": 0.523}, {"smiles": "COc1cc(CNCCN2CCOCC2)ccc1OCC(=O)NC(C)(C)C.Cl", "hERG current change (%, negative = inhibition) at 10uM": 6.17}, {"smiles": "CCOCc1nc(C)c(Cl)c(NS(=O)(=O)c2ccc(N)cc2)n1", "hERG current change (%, negative = inhibition) at 10uM": 13.9}, {"smiles": "COc1ccc(C)cc1NC(=O)CCN1CCN(C/C=C/c2ccccc2)CC1", "hERG current change (%, negative = inhibition) at 10uM": -77.1}, {"smiles": "COCC(=O)N1CCC(Oc2ccc(C(=O)N(C)CCCC3CCCC3)cc2)CC1", "hERG current change (%, negative = inhibition) at 10uM": -26.9}, {"smiles": "CCCNS(=O)(=O)c1ccc(OCC(=O)NCc2ccc3c(c2)OCO3)cc1", "hERG current change (%, negative = inhibition) at 10uM": -23.8}, {"smiles": "Cc1ccccc1NC(=O)COC(=O)c1cc(=O)c2ccccc2o1", "hERG current change (%, negative = inhibition) at 10uM": -67.4}, {"smiles": "CCCN1C2CCCC1CC(NC(=O)c1ccccc1OC)C2", "note": "(stereo not shown)", "hERG current change (%, negative = inhibition) at 10uM": -3.42}, {"smiles": "O=C(Nc1ccccc1Cl)c1ccc(=O)[nH]n1", "hERG current change (%, negative = inhibition) at 10uM": 8.03}, {"smiles": "COc1ccccc1C(=O)Nc1ccnn1C1CCN(C(C)CSC)CC1", "note": "(stereo not shown)", "hERG current change (%, negative = inhibition) at 10uM": -67}, {"smiles": "CCC(CC)CN1C(N(C)C)=NC[C@@H]1CC(C)C", "hERG current change (%, negative = inhibition) at 10uM": -4.65}, {"smiles": "CC(=O)N(Cc1ccccc1)c1ccccc1C(=O)O", "hERG current change (%, negative = inhibition) at 10uM": 13.1}, {"smiles": "OC(COc1ccccc1CNCc1cccnc1)CN1CCc2ccccc2C1", "note": "(stereo not shown)", "hERG current change (%, negative = inhibition) at 10uM": -34.2}, {"smiles": "CC(c1nnc(SCC(=O)NC(=O)NCc2ccco2)n1-c1ccc(Cl)cc1)N(C)C", "note": "(stereo not shown)", "hERG current change (%, negative = inhibition) at 10uM": -8.66}, {"smiles": "O=C(C1CCCN1S(=O)(=O)c1cccc2cccnc12)N1CCn2c1nc1ccccc12", "note": "(stereo not shown)", "hERG current change (%, negative = inhibition) at 10uM": -50.8}, {"smiles": "C[C@]12CCC(OC(=O)CCC(=O)O)CC1=CCC1C2CC[C@]2(C)C(=O)CCC12", "note": "(stereo partly shown)", "hERG current change (%, negative = inhibition) at 10uM": 11.5}, {"smiles": "CS(=O)(=O)N1CCN(C2C3CC4CC(C3)CC2C4)CC1.O=C(O)C(=O)O", "note": "(stereo not shown)", "hERG current change (%, negative = inhibition) at 10uM": 26.3}, {"smiles": "Cc1ccc(Cn2c(Sc3nccc(C)n3)nc3c2c(=O)[nH]c(=O)n3C)cc1", "hERG current change (%, negative = inhibition) at 10uM": -8.13}, {"smiles": "CN(Cc1ccccc1)Cc1c[nH]c2ccccc12", "hERG current change (%, negative = inhibition) at 10uM": -16.5}, {"smiles": "COc1cccc(N2CCN(c3nc(-c4ccccc4C)cc(=O)[nH]3)CC2)c1", "hERG current change (%, negative = inhibition) at 10uM": 3.88}, {"smiles": "CCn1c(C(=O)N2CCc3ccccc3C2)cc2sccc21", "hERG current change (%, negative = inhibition) at 10uM": -3.24}, {"smiles": "O=C(Nc1c2c(nc3ccccc13)CCCC2)c1cccc([N+](=O)[O-])c1", "hERG current change (%, negative = inhibition) at 10uM": -5.85}, {"smiles": "CC(C)(C)CC(C)(C)NCC(=O)Nc1c2c(nc3ccccc13)CCC2.O=C(O)C(=O)O", "hERG current change (%, negative = inhibition) at 10uM": -3.35}, {"smiles": "Cc1ccsc1C(=O)N1CCN(c2ncccn2)CC1", "hERG current change (%, negative = inhibition) at 10uM": 7.76}, {"smiles": "Cc1cc(C)nc(SCc2nnc(SCC#N)n2-c2cccc(Cl)c2)n1", "hERG current change (%, negative = inhibition) at 10uM": -17.6}, {"smiles": "CN1CCN(c2ccc(Cl)cc2NC(=O)CCN2C(=O)c3ccccc3C2=O)CC1", "hERG current change (%, negative = inhibition) at 10uM": -7.06}, {"smiles": "Cc1ccccc1OCc1nnc2n1CC(C)S2", "note": "(stereo not shown)", "hERG current change (%, negative = inhibition) at 10uM": 7.43}, {"smiles": "O=[N+]([O-])c1ccc(C2=Nn3cnnc3SC2)cc1", "hERG current change (%, negative = inhibition) at 10uM": -62.2}, {"smiles": "CC(C)(C)N/C=C(\\C#N)S(=O)(=O)c1ccc(Br)cc1", "hERG current change (%, negative = inhibition) at 10uM": -10.5}, {"smiles": "CCOC(=O)c1cc(C#N)c(C)nc1N(CC)CC", "hERG current change (%, negative = inhibition) at 10uM": -3.53}, {"smiles": "COc1ccc(Nc2c(-c3ccc(C)cc3)nc3cnccn23)cc1", "hERG current change (%, negative = inhibition) at 10uM": -24.5}, {"smiles": "O=C(c1ccco1)N1CCN(Cc2csc(-c3ccccc3Cl)n2)CC1", "hERG current change (%, negative = inhibition) at 10uM": -64.9}, {"smiles": "COc1ccc(-c2nc(C#N)c(N3CCN(C(=O)c4ccco4)CC3)o2)cc1OC", "hERG current change (%, negative = inhibition) at 10uM": 0.504}, {"smiles": "O=C(NCCN1CCCC1)C1CCN(S(=O)(=O)N2CCC3(CC2)OCCO3)CC1", "hERG current change (%, negative = inhibition) at 10uM": 20.5}, {"smiles": "COc1cccc(NC(=O)CN(C)C(=O)c2oc3c(ccc4ccccc43)c2C)c1", "hERG current change (%, negative = inhibition) at 10uM": -0.74}, {"smiles": "S=C(NCCN1CCOCC1)N1CCN(c2cccc(Cl)c2)CC1", "hERG current change (%, negative = inhibition) at 10uM": -16}, {"smiles": "CCN(CC)CCNc1nc(-c2ccco2)c2c(c1C#N)CC(C)(C)OC2", "hERG current change (%, negative = inhibition) at 10uM": -62.6}, {"smiles": "Clc1ccc(N=C2SCC3CCCCN23)cc1", "note": "(stereo not shown)", "hERG current change (%, negative = inhibition) at 10uM": -18.3}, {"smiles": "COc1ccc(NC(=O)Nc2c(C)n(C)n(-c3ccccc3)c2=O)cc1", "hERG current change (%, negative = inhibition) at 10uM": -18.6}, {"smiles": "Cc1cc(C)nc(/N=C(\\N)Nc2ccc(SC(F)F)cc2)n1", "hERG current change (%, negative = inhibition) at 10uM": -74.7}, {"smiles": "Cc1cccc(C)c1N1CCc2cn[nH]c21", "hERG current change (%, negative = inhibition) at 10uM": 8.17}, {"smiles": "COCCOc1ccc(C(F)(F)F)cc1NC(=O)c1ccc(C)cc1", "hERG current change (%, negative = inhibition) at 10uM": -0.151}, {"smiles": "Cc1ccc(C(=O)NC(=S)NCCN2CCOCC2)cc1", "hERG current change (%, negative = inhibition) at 10uM": 23.3}, {"smiles": "O=C(Nc1ccccc1C(=O)OCC(=O)N1CCc2ccccc2C1)c1ccco1", "hERG current change (%, negative = inhibition) at 10uM": -30.9}, {"smiles": "COc1ccc(OC)c(NC(=O)CCCN2C(=O)C3C4C=CC(C4)C3C2=O)c1", "note": "(stereo not shown)", "hERG current change (%, negative = inhibition) at 10uM": -3.43}, {"smiles": "COc1ccccc1N1CCN(C(=O)COc2cc(C)ccc2C)CC1", "hERG current change (%, negative = inhibition) at 10uM": -18.3}]}]}
